# Laboratory results: PubChem BioAssay (NCI)
# Where “and” joins values, the source holds several entries; their conditions need not be identical. Equal values may be shown once. The panel holds about 83,000 compounds, 20% with a hit somewhere; the sample as a whole holds those more often.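 Results are percent growth after 48 hours of single-concentration exposure. 100 means growth as in untreated cells, lower positive values show inhibition; negative values down to -100 show cell death.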 Calls of active or inactive are those of the source. Rule for the calls: active = growth percent below 10; inactive = the rest.
# Columns and labels:
# Experiment in all cases: NCI-60 one-dose screen, 48 h (100 = growth as untreated, 0 = no growth, -100 = all killed)
# Conditions in all cases: 10 µM unless noted
# SK-MEL-2 melanoma = system: SK-MEL-2 melanoma
# EKVX NSCLC = system: EKVX NSCLC
# SN12C renal = system: SN12C renal
# UO-31 renal = system: UO-31 renal
# ACHN renal = system: ACHN renal
# CAKI-1 renal = system: CAKI-1 renal
# A498 renal = system: A498 renal
# CCRF-CEM leukemia = system: CCRF-CEM leukemia
# MOLT-4 leukemia = system: MOLT-4 leukemia
# SR leukemia = system: SR leukemia
# RPMI-8226 leukemia = system: RPMI-8226 leukemia
# OVCAR-8 ovarian = system: OVCAR-8 ovarian
# OVCAR-5 ovarian = system: OVCAR-5 ovarian
# OVCAR-4 ovarian = system: OVCAR-4 ovarian
# SK-OV-3 ovarian = system: SK-OV-3 ovarian
# IGROV1 ovarian = system: IGROV1 ovarian
# OVCAR-3 ovarian = system: OVCAR-3 ovarian
# HS 578T breast = system: HS 578T breast
# NCI/ADR-RES ovarian = system: NCI/ADR-RES ovarian
# TK-10 renal = system: TK-10 renal
Structure (SMILES),growth (SK-MEL-2 melanoma),growth (EKVX NSCLC),growth (SN12C renal),growth (UO-31 renal),growth (ACHN renal),growth (CAKI-1 renal),growth (A498 renal),growth (CCRF-CEM leukemia),growth (MOLT-4 leukemia),growth (SR leukemia),growth (RPMI-8226 leukemia),growth (OVCAR-8 ovarian),growth (OVCAR-5 ovarian),growth (OVCAR-4 ovarian),growth (SK-OV-3 ovarian),growth (IGROV1 ovarian),growth (OVCAR-3 ovarian),growth (HS 578T breast),growth (NCI/ADR-RES ovarian),growth (TK-10 renal)
CN1CCN(c2ccc3nc(-c4c(N)c5c(F)cccc5[nH]c4=O)[nH]c3c2)CC1,45.5% (inactive),-82.3% (active) and 54.7% (inactive),26.3% (inactive) and 27.6% (inactive),7.59% (active) and 16% (inactive),17.8% (inactive) and 18% (inactive),14% (inactive) and 20.4% (inactive),29% (inactive) and 14.6% (inactive),6.23% (active) and 10.7% (inactive),-8.41% (active) and 1.37% (active),-11.8% (active) and 1.99% (active),47.5% (inactive) and 53.7% (inactive),35.4% (inactive) and 28.2% (inactive),56.1% (inactive) and 61.3% (inactive),64.7% (inactive) and 53.9% (inactive),1.69% (active) and 24.6% (inactive),13.9% (inactive) and 13.5% (inactive),53.5% (inactive) and 48.2% (inactive),2.57% (active),41% (inactive) and 47% (inactive),–
CC1=C[C@H]2c3c(c(O)c(O)c4oc5cc(O)cc(O)c5c(=O)c34)[C@H](c3cc(O)c(O)c4oc5cc(O)cc(O)c5c(=O)c34)[C@H]2C(C)(C)C1,-20% (active) and -41.4% (active),21.4% (inactive) and -31.9% (active),9.13% (active) and -8.98% (active),–,18.1% (inactive) and -7.12% (active),-20.5% (active) and -2.78% (active),-4.52% (active) and -73.5% (active),6.01% (active) and -9.45% (active),7.66% (active) and -18.8% (active),1.73% (active) and 3.96% (active),4.38% (active) and -30.3% (active),4.35% (active) and 4.94% (active),11% (inactive) and 12.4% (inactive),20.7% (inactive) and 7.19% (active),–,–,-5.67% (active) and -43.9% (active),3.36% (active) and -17.1% (active),55.8% (inactive) and 23.7% (inactive),30.1% (inactive) and -5.84% (active)
CCC(=O)C(CC)c1cccc(OC)c1 (centres undefined),–,106% (inactive),112% (inactive),89.9% (inactive),106% (inactive),94.4% (inactive),87.8% (inactive),93.8% (inactive),98.4% (inactive),96.7% (inactive),101% (inactive),105% (inactive),115% (inactive),105% (inactive),121% (inactive),107% (inactive),117% (inactive),106% (inactive),101% (inactive),101% (inactive)
COc1ccc(Cn2c(NCCN=C(N)N)nc(=O)n(Cc3ccc(F)cc3)c2=O)cc1,101% (inactive),–,91.4% (inactive) and 68.8% (inactive),77.7% (inactive) and 75.3% (inactive),97.7% (inactive) and 102% (inactive),95.2% (inactive) and 86.5% (inactive),92.1% (inactive) and 97.1% (inactive),93.1% (inactive) and 87.4% (inactive),84.6% (inactive) and 88.4% (inactive),85.5% (inactive),87.9% (inactive) and 92.2% (inactive),101% (inactive) and 99.9% (inactive),89.9% (inactive) and 95.8% (inactive),101% (inactive) and 92.5% (inactive),98.8% (inactive) and 96.2% (inactive),90.3% (inactive) and 103% (inactive),96.5% (inactive) and 104% (inactive),87.5% (inactive) and 66.2% (inactive),114% (inactive) and 103% (inactive),103% (inactive) and 104% (inactive)
